Measured values reported in the supplement of paper PMC8975748.
Structures can show the parent of a compound that is named as a salt.

Each molecule was assayed on Saccharomyces cerevisiae BY4741 SeMeCo community (assay: z-score of prototroph abundance vs DMSO median; higher = larger share of this subpopulation than in DMSO controls). Settings: 10 µM; 24 h; SM minimal medium; subpopulation (auxotrophy): Prototroph.
Procedure: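 Fluorescent four-plasmid SeMeCo (self-establishing metabolically cooperating S. cerevisiae BY4741 community; plasmids pH-mRuby2, pL-mWasabi, pU-eCFP, pM-TagRFP657) was grown 24 h in minimal SM medium with each Selleck FDA-approved drug at 10 µM in 384-well plates. Cells were fixed and imaged by high-content confocal microscopy. For each auxotrophic subpopulation (and the prototroph), a z-score gives the deviation from the DMSO vehicle-control population median.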

Structure (SMILES)	z-score of prototroph abundance
N#Cc1nn(-c2c(Cl)cc(C(F)(F)F)cc2Cl)c(N)c1[S+]([O-])C(F)(F)F (stereo not given) [Fipronil]	0.88
CCOC(=O)Nc1ccc(NCc2ccc(F)cc2)cc1N [Retigabine 2HCl]	0.05
CN[C@@H]1[C@@H](O)[C@@H](O[C@@H]2[C@@H](O)[C@H](O[C@H]3O[C@H](CN)CC[C@H]3N)[C@@H](N)C[C@H]2N)OC[C@]1(C)O.CN[C@@H]1[C@@H](O)[C@@H](O[C@@H]2[C@@H](O)[C@H](O[C@H]3O[C@H]([C@@H](C)N)CC[C@H]3N)[C@@H](N)C[C@H]2N)OC[C@]1(C)O.CN[C@@H]1[C@@H](O)[C@@H](O[C@@H]2[C@@H](O)[C@H](O[C@H]3O[C@H]([C@@H](C)NC)CC[C@H]3N)[C@@H](N)C[C@H]2N)OC[C@]1(C)O [Gentamicin Sulfate]	0.63
CN[C@@H]1[C@@H](O)[C@@H](O[C@@H]2[C@@H](O)[C@H](O[C@H]3O[C@H]([C@@H](C)O)[C@@H](O)[C@H](O)[C@H]3N)[C@@H](N)C[C@H]2N)OC[C@]1(C)O [Geneticin (G418 Sulfate)]	0.1
Oc1cc(Cl)ccc1Oc1ccc(Cl)cc1Cl [Triclosan]	2.53
C[C@H]1O[C@H](O[C@H]2[C@H](O)[C@@H](O)[C@@H](O)[C@H](O)[C@@H]2O)[C@@H](N)C[C@@H]1NC(=N)C(=O)O [Kasugamycin hydrochloride]	0.23
C=CC[C@]1(O)CC[C@H]2[C@@H]3CCC4=CC(=O)CCC4=C3C=C[C@@]21C [Altrenogest]	0.56
Nc1nc(N)nc(NC2CC2)n1 [Cyromazine]	-1.21
CC(C)=CCOc1c2occc2cc2ccc(=O)oc12 [Imperatorin]	-0.8
CN(C)[C@@H]1C(=O)C(C(N)=O)=C(O)[C@@]2(O)C(=O)C3=C(O)c4c(O)cccc4[C@@](C)(O)[C@H]3[C@H](O)[C@@H]12 [Oxytetracycline Dihydrate]	0.77
CN1[C@@H]2CC[C@H]1C[C@@H](OC(=O)[C@H](CO)c1ccccc1)C2 [Hyoscyamine]	0.38
Cn1cc(C2=C(c3cn(C4CCN(Cc5ccccn5)CC4)c4ccccc34)C(=O)NC2=O)c2ccccc21	0.73
Cc1cc(C(C#N)c2ccc(Cl)cc2)c(Cl)cc1NC(=O)c1cc(I)cc(I)c1O (stereo not given) [Closantel]	0
C#C[C@]1(O)C=C[C@H]2[C@@H]3CCC4=CC(=O)CC[C@@H]4[C@H]3CC[C@@]21CC [Gestodene]	0.59
CCOC(=O)Nc1ccc(NCc2ccc(F)cc2)cc1N [Retigabine]	0.21
CC[N+](C)(CC)CCOC(=O)C(O)(c1ccccc1)c1ccccc1 [Methylbenactyzine Bromide]	1.09
CN1[C@@H]2C[C@@H](OC(=O)[C@H](CO)c3ccccc3)C[C@H]1[C@@H]1O[C@@H]12 [Scopolamine HBr]	0.86
O=C(O[C@H]1C[C@H]2CC[C@@H](C1)[N+]21CCCC1)C(O)(c1ccccc1)c1ccccc1 [Trospium chloride]	0.42
COc1ccc2c(c1)[C@]13CCCC[C@@H]1[C@H](C2)N(C)CC3 [Dextromethorphan hydrobromide hydrate]	0.38
CC[C@H]1[C@@H]2C[C@H]3[C@@H]4N(C)c5ccccc5[C@]45C[C@@H]([C@@H]2[C@H]5O)N3[C@@H]1O [Ajmaline]	0.22

Structure (SMILES)	z-score of prototroph abundance
O=C(O[C@H]1C[N+]2(CCCOc3ccccc3)CCC1CC2)C(O)(c1cccs1)c1cccs1 [Aclidinium Bromide]	-0.31
NC(=O)CN1CCCC1=O [Piracetam]	-1.9
CN(C)[C@@H]1C(=O)C(C(N)=O)=C(O)[C@@]2(O)C(=O)C3=C(O)c4c(O)ccc(Cl)c4[C@@](C)(O)[C@H]3C[C@@H]12 [Chlortetracycline HCl]	0.13
C=CN1CCCC1=O.II [Povidone iodine]	-1.1
CC[C@@]1(O)C(=O)OCc2c1cc1n(c2=O)Cc2cc3ccccc3nc2-1 [Camptothecin]	0.34
CN1c2ccccc2C(NCCCCCCC(=O)O)c2ccc(Cl)cc2S1(=O)=O (stereo not given) [Tianeptine sodium]	0
O=c1[nH]c2ccccc2n1CCCN1CCC(n2c(=O)[nH]c3cc(Cl)ccc32)CC1 [Domperidone]	-0.65
CC(=O)O[C@H]1C[C@@H]2CC[C@@H]3[C@H](CC[C@@]4(C)[C@H]3C[C@H]([N+]3(C)CCCCC3)[C@@H]4OC(C)=O)[C@@]2(C)C[C@@H]1[N+]1(C)CCCCC1 [Pancuronium dibromide]	0.97
CCN1CC2(OC(=O)c3ccccc3NC(C)=O)CCC(OC)C34C1C(CC23)C1(O)CC(OC)C2CC4C1(O)C2OC (stereo not given) [Lappaconitine]	0.24
N[C@@H]1C[C@H]1c1ccccc1 [Tranylcypromine (2-PCPA) HCl]	0.44
CC1(C)SC2C(N)C(=O)N2C1C(=O)O (stereo not given) [6-Aminopenicillanic acid]	0.04
COc1ccc2[nH]cc(CCN)c2c1 [5-Methoxytryptamine]	-0.96
NCC(O)c1ccc(O)cc1 (racemic) [(+,-)-Octopamine HCl]	0.28
CC(C)N(CCC(C(N)=O)(c1ccccc1)c1ccccn1)C(C)C (stereo not given) [Disopyramide]	-0.35
Nc1ccncc1 [4-Aminopyridine]	-0.05
CCN(C)C(=O)Oc1cccc([C@H](C)N(C)C)c1 [Rivastigmine]	-0.39
COc1ccc(C=O)cc1 [p-Anisaldehyde]	1.5
CN(C)[C@@H]1C(=O)C(C(N)=O)=C(O)[C@@]2(O)C(=O)C3=C(O)c4c(O)cccc4[C@@](C)(O)[C@H]3[C@H](O)[C@@H]12 [Oxytetracycline (Terramycin)]	-0.34
C=C[C@H]1CN2CC[C@H]1C[C@H]2[C@H](O)c1ccnc2ccccc12 [Cinchonidine]	-0.41
C=CCN1C[C@H](C(=O)N(CCCN(C)C)C(=O)NCC)C[C@@H]2c3cccc4[nH]cc(c34)C[C@H]21 [Cabergoline]	-0.35
